Experiments:
Experiment in all cases: log2 ratio of Biotin-Ahx-Ub-VS probe labelling (fragment/DMSO); higher = less target engagement (more negative = stronger competition), active = hit call of the paper (q ≤ 0.05, log2 ratio ≤ -1)
Settings in all cases: compound concentration: 200 uM; treatment time: 3 h
USP19 = molecular target: T1, USP19 (UniProt O94966)
T1 sequence (whole entry): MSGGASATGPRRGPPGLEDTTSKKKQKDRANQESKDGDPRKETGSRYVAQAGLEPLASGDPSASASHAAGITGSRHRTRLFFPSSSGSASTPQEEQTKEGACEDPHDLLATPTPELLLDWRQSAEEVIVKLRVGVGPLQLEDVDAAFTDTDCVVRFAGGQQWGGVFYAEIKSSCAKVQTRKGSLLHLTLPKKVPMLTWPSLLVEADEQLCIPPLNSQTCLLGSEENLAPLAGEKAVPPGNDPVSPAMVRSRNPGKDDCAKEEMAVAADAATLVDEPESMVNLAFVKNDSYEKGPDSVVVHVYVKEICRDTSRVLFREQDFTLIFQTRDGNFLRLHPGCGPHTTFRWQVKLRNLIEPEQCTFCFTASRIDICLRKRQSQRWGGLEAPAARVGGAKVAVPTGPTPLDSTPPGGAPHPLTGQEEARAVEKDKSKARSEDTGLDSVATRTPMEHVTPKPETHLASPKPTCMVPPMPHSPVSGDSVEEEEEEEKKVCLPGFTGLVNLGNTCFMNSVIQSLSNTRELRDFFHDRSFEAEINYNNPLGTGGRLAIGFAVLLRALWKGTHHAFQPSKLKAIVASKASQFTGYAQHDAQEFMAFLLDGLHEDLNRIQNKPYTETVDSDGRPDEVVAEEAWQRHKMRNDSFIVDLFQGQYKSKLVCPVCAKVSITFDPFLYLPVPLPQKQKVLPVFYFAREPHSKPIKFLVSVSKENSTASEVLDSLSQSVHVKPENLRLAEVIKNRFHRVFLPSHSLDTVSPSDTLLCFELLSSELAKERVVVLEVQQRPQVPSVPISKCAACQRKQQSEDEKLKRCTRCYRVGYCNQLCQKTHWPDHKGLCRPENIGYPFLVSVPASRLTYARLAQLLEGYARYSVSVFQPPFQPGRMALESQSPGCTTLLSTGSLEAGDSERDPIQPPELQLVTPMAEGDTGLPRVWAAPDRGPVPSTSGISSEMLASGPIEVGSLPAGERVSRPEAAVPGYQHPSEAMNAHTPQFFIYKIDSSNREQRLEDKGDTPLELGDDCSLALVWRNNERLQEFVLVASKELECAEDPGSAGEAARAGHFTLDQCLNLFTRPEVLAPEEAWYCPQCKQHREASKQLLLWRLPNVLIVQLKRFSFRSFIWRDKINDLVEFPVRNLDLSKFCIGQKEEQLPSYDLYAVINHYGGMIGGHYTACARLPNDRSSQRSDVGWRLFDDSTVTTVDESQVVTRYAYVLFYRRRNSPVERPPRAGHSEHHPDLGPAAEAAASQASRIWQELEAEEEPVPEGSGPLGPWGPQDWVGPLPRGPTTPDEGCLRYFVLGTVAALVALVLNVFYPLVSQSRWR
Summary of the method: (§1)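 Triplicate samples of HEK293T lysate, 495 µg each, received fragment at 200 µM or vehicle for 3 h, followed by Biotin-Ahx-Ub-VS (0.5 µM final) for 1 h. After NeutrAvidin enrichment of labelled DUBs and LysC/trypsin digestion, peptides were run by diaPASEF LC-MS/MS. The values are average log2 fragment/vehicle ratios from global-median-normalised Spectronaut label-free quantities, tested by unpaired t-test on proteins having ≥2 unique peptides.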

USP22 = molecular target: T2, USP22 (UniProt Q9UPT9)
T2 sequence (whole entry): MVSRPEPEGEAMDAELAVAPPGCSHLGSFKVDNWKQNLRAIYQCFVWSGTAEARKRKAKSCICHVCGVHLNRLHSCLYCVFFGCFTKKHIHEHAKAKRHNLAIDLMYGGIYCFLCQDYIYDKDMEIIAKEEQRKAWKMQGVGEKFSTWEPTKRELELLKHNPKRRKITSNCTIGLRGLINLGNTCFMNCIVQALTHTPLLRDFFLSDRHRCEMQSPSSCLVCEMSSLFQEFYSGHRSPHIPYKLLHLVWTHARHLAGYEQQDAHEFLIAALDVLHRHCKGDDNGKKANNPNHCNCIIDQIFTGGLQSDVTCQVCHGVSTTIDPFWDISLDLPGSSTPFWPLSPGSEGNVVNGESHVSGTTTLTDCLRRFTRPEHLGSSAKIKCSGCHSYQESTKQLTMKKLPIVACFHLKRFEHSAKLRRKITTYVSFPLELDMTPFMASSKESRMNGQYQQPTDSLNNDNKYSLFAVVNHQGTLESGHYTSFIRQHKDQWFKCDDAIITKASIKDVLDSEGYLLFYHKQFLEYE
Summary of the method: as §1

USP24 = USP24 (UniProt Q9UPU5)
Summary of the method: as §1

USP25 = molecular target: T3, USP25 (UniProt Q9UHP3)
T3 sequence (whole entry): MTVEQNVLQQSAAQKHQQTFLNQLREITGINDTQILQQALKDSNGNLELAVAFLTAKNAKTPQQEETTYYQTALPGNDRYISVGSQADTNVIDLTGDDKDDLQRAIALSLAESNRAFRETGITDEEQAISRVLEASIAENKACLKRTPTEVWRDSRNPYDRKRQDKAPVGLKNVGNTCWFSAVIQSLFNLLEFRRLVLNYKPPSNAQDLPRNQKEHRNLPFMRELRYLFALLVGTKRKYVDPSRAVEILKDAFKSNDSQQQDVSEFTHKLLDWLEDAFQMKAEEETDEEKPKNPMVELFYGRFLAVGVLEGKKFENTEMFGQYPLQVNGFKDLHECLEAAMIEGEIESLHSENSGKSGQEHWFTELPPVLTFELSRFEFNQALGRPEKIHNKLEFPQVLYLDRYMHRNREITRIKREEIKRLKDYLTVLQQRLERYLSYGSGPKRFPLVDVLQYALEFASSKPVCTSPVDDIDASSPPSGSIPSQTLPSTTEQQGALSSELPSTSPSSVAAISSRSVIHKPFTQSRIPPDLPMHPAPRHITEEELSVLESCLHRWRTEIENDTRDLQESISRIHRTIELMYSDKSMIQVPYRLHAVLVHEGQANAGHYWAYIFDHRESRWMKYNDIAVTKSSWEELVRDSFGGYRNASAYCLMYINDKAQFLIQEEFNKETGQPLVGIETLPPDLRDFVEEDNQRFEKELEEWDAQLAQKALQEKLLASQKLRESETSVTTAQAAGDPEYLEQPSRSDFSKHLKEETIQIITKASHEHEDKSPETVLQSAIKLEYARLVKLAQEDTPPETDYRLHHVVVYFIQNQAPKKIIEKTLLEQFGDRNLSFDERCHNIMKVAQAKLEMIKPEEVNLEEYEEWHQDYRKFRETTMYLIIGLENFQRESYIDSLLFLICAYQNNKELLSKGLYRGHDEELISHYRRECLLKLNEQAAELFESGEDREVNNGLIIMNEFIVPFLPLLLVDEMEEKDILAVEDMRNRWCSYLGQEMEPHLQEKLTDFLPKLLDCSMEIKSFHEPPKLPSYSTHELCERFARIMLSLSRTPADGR
Summary of the method: as §1

USP28 = molecular target: T4, USP28 (UniProt Q96RU2)
T4 sequence (whole entry): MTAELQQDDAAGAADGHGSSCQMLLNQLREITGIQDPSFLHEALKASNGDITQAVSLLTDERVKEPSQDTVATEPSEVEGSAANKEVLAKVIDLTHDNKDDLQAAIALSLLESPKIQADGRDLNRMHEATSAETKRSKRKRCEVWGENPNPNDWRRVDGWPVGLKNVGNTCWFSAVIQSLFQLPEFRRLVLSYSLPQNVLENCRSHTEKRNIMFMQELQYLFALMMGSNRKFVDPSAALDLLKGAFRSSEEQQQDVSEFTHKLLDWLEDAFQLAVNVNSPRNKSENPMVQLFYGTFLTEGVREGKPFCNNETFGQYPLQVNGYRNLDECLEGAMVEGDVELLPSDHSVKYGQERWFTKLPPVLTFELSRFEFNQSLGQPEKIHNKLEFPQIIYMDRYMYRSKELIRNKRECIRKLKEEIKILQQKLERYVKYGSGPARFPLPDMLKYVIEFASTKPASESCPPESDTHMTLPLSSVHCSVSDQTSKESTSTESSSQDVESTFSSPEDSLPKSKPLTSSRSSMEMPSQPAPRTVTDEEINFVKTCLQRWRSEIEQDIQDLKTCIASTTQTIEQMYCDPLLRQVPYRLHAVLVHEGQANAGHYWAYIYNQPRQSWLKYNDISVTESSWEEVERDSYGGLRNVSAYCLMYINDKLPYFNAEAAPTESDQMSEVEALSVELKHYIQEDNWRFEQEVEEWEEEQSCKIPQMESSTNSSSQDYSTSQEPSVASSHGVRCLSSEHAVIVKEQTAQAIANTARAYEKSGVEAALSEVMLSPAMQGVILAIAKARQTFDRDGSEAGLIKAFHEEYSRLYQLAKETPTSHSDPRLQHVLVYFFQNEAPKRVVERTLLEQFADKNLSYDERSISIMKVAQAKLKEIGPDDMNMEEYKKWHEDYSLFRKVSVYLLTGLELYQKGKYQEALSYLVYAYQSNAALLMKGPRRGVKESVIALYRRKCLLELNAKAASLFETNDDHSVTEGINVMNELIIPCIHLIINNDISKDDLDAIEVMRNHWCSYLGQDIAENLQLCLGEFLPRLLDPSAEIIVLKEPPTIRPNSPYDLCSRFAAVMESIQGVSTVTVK
Summary of the method: as §1

Measured: log2 ratio of Biotin-Ahx-Ub-VS probe labelling

Chain of USP24 (Q9UPU5 whole entry): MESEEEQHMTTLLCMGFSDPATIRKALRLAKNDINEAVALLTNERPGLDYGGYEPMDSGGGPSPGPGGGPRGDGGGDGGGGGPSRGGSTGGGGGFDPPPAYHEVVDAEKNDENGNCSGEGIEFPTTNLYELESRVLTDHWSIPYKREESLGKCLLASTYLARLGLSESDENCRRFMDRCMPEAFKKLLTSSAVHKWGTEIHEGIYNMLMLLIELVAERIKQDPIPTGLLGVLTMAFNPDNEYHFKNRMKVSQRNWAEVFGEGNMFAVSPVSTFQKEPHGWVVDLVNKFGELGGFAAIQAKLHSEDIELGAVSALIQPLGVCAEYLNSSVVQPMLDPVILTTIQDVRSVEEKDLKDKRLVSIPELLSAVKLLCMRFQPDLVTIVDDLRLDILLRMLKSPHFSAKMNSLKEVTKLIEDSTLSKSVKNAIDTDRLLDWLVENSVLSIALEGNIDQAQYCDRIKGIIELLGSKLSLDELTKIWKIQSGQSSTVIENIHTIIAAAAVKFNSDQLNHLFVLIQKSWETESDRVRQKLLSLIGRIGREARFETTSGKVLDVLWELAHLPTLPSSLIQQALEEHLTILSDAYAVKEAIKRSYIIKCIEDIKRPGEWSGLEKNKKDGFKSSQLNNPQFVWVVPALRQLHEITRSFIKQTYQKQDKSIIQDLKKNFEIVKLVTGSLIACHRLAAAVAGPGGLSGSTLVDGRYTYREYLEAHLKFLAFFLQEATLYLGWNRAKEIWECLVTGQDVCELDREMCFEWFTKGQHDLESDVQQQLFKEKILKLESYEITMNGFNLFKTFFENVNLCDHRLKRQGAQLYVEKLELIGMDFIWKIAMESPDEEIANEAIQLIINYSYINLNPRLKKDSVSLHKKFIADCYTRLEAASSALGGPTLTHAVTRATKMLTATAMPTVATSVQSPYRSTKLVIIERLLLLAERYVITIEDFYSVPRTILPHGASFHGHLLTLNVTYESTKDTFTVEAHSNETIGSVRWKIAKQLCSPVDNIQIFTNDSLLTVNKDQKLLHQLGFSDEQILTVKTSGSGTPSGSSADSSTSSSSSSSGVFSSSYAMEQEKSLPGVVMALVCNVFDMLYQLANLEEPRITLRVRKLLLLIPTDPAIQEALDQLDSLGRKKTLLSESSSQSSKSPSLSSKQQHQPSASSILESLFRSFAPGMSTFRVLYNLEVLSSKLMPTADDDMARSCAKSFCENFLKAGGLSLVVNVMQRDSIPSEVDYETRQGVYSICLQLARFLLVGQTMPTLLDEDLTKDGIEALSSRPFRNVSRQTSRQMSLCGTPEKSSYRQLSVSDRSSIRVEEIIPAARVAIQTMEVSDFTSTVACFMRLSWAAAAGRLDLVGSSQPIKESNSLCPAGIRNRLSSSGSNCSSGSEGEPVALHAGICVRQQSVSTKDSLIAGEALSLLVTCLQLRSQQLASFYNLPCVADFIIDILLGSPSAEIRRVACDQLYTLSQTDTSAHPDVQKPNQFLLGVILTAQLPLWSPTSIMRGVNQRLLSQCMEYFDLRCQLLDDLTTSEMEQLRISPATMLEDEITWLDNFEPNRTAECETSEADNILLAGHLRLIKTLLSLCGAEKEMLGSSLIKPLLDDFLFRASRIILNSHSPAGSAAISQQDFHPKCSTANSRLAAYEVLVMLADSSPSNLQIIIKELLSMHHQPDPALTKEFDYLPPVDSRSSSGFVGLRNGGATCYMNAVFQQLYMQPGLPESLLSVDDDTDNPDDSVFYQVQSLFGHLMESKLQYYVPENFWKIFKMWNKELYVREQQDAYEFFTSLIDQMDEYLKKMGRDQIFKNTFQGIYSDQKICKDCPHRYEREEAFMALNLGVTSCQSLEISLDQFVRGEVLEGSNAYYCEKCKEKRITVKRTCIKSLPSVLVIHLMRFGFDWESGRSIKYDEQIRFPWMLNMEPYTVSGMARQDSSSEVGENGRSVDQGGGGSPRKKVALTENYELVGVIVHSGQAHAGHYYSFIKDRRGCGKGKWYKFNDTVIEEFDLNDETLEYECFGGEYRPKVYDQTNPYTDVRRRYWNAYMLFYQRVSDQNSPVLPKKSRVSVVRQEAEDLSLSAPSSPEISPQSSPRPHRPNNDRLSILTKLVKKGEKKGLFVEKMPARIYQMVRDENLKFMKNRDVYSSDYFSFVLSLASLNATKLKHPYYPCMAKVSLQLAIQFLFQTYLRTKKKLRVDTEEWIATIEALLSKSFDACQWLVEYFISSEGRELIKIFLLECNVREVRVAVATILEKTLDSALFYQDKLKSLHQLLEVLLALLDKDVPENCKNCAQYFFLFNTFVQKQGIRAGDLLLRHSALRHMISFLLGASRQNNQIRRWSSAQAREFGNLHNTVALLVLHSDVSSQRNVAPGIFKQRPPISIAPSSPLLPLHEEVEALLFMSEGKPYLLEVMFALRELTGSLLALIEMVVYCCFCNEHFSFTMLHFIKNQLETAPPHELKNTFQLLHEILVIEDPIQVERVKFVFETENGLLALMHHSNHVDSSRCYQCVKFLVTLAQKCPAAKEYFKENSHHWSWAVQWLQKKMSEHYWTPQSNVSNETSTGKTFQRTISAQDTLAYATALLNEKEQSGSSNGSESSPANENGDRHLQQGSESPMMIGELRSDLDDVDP

CN(Cc1nc2ccccc2[nH]1)C(=O)CCl.Cl
inactive: USP19 -0.0932 | USP22 0.243 | USP24 -0.721 | USP25 0.0889 | USP28 -0.218

From the supplement of paper PMC11732987, “Enantioselective OTUD7B fragment discovery through chemoproteomics screening and high-throughput optimisation” (Communications Chemistry, 2025)
